# Screens deposited in PubChem by National Center for Advancing Translational Sciences (NCATS).
# Compounds with a hit are over-represented: about 9.2% of the library has one in this group of screens.
# ELG1 DNA repair – qHTS screen for small molecules that inhibit ELG1-dependent DNA repair in human embryonic kidney (HEK293T) cells expressing luciferase-tagged ELG1; AID 504467, 2011; Potency, µM (titrated, usually from 46.1 µM), hits mostly inhibitors; 330,000 tested, 2.3% active; HEK293T ELG1-luciferase reporter, luminescence, 16 h; DNA damage induced by 5-fluorouridine; further: nearly all actives have a fitted effect of over 55% in size
#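 In this reporter screen, reduction of luminescence relative to DMSO vehicle indicated activity. Compounds and 5-fluorouridine were added together to 2,000 cells per well, incubated for 16 hr at 37 °C, then developed with ONE-Glo.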
# Rab9 promoter act – qHTS Assay for Rab9 Promoter Activators | Huh7 Rab9 promoter-luciferase reporter, luminescence, 24 h | Potency, µM (series often up to 9.22 µM), most hits filed as activators | 320,000 tested, 2.8% active; further: nearly all actives have a fitted effect of over 60% in size
#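 Luminescence from Amplite-detected luciferase (10 minutes, ambient) reports Rab9 promoter activation. Before that, stable Rab9-luciferase Huh7 cells (1500/well, reduced-serum OP-MEM I plus 10% FBS) were exposed to compound for 24 hours at 37C.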
# SMN2 splice up – qHTS Assay for Enhancers of SMN2 Splice Variant Expression | Potency, µM (titrated, usually from 46.1 µM), hits mostly activators | HEK293 SMN2-luciferase splicing reporter, luminescence, 30-36 h | 210,000 tested, 2.8% active; further: nearly all actives have a fitted effect of over 55% in size
#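 HEK293 cells carry an SMN2 minigene-luciferase reporter in which exon 7 inclusion puts luciferase in frame. Cells were seeded at 2000 cells/well, attached for 10-12 hours, then exposed to compounds for 30-36 hours at 37C before ONE-Glo luminescence.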
# FLuc counter – qHTS profiling assay for firefly luciferase inhibitor/activator using purifed enzyme and Km concentrations of substrates (counterscreen for miR-21 project); Luciferin 4-monooxygenase (Photinus pyralis), P08659; purified FLuc, Km substrates, luminescence inhibition; Potency, µM (series often up to 57.5 µM), hits mostly inhibitors; 360,000 tested, 6.9% active; AID 588342, 2011; further: nearly all actives have a fitted effect of over 55% in size
# Target sequence (P08659 whole entry, looked up): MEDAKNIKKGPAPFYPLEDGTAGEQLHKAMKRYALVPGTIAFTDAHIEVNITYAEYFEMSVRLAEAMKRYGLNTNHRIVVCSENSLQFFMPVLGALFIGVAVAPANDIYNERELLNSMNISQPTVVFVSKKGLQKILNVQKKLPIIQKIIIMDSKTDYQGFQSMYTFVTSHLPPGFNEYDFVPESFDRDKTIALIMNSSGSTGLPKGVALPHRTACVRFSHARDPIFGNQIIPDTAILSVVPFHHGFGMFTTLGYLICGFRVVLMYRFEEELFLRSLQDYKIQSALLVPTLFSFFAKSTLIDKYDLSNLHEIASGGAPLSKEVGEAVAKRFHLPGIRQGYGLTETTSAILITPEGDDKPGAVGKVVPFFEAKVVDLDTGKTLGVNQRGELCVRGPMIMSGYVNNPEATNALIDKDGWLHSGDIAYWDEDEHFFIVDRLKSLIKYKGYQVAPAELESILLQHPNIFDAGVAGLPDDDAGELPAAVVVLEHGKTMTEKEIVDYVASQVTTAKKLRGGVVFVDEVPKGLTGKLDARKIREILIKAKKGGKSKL
#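 Biochemical qHTS of compounds, final roughly 60 µM downward over six points, against 10 nM purified firefly luciferase using Km concentrations of substrates (10 uM D-luciferin, 10 uM ATP) in Tris acetate pH 7.5 buffer; luminescence output.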
# ELG1 genotoxic – qHTS screen for small molecules that induce genotoxicity in human embryonic kidney (HEK293T) cells expressing luciferase-tagged ELG1; HEK293T ELG1-luciferase reporter, luminescence, 16 h; Potency, µM (series often up to 46 µM), most hits filed as activators; 330,000 tested, 1.3% active; AID 504466, 2011; further: nearly all actives have a fitted effect of over 60% in size
#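 Genotoxic stress is detected as increased luminescence from luciferase-tagged ELG1 in HEK293T cells, measured with ONE-Glo after a 16 hr treatment at 37 °C.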
# NPC1 prom act – qHTS Assay for NPC1 Promoter Activators | Huh7 NPC1 promoter luciferase reporter, 24 h | Potency, µM (doses to about 9.22 µM), actives largely listed as activators | 320,000 tested, 2.4% active | AID 485313, 2010; further: nearly all actives have a fitted effect of over 60% in size
#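 In 1536-well qHTS, Huh7 cells harboring an NPC1 promoter–luciferase construct received compound for 24 h; activation was quantified by luminescence following luciferase reagent addition.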
# Numbers stand for hits; n = inactive; u = inconclusive; x = not tested or not shown; [ ] = another dose, or the depositor's remark. The call rests on the fitted dose curve; in most records, active means well fitted curve in the direction sought with a large enough effect; inconclusive means small, poorly fitted or top-dose-only effect, or another doubt; inactive means no such curve, though single readings can be large; an effect the other way counts as inactive or inconclusive.
SMILES,ELG1 DNA repair,Rab9 promoter act,SMN2 splice up,FLuc counter,ELG1 genotoxic,NPC1 prom act
CC(C)C[C@H](N)C(=O)N[C@H](C(=O)N[C@H](C(=O)N[C@@H](Cc1ccc(O)cc1)C(=O)N1CCC[C@H]1C(=O)N[C@@H](Cc1c[nH]c2ccccc12)C(=O)N[C@H](C(=O)N[C@@H](CCC(N)=O)C(=O)N[C@@H](CCCN=C(N)N)C(=O)O)[C@@H](C)O)C(C)C)C(C)C,x,x,n,x,x,x
c1ccc(Oc2ccc3ccccc3n2)cc1,u,n,n,17µM,u,n
COc1ccccc1NC(=O)n1ncc2c(C)cccc21,x,x,x,n,x,x
Cc1ccc(Cn2c(=O)c3cccnc3n(CC(=O)Nc3cc(Cl)ccc3C)c2=O)cc1,x,x,n,n,x,x
COc1cccc(NC(=O)Nc2nnc(N3C(C)CCCC3C)s2)c1 (stereo not given),u,n,x,21µM,n,n
CCOC(=O)N/N=C/c1cc(C)n(-c2ccccc2)c1C,u,u,n[1.84 µM],10.7µM,u,n
Cc1cc(/C=N/NC(=O)c2ccccc2F)c(C)n1-c1ccccc1,u,0.631µM,12.6µM,2.13µM,u,2.51µM
COc1ccc2c(c1)C1CC(C)(NC(=O)C1S(=O)(=O)c1ccc(F)cc1)O2 (stereo not given),n,n,x,n,n,n
Cc1c(C)n(Cc2ccccc2)c2ccc(C(=O)OCCN(C)C)cc12,n,n,x,21µM,n,n
CCC(CC)C(=O)c1c[nH]c(C(=O)N2CCN(c3ccc(OC)cc3)CC2)c1,n,n,n,n,n,n
CC(=O)c1ccc(Nc2nc(=O)c3cccnc3s2)cc1,x,x,u,n,x,x
Oc1ccc(Cl)cc1CNc1ccc(Br)cn1,u,n,x,19µM,u,n
CCOC(=O)c1cc(=O)n2c(nc3ccccc32)[nH]1,u,u,x,24µM,n,n
CCOC(=O)c1cnc(Nc2nc3ccccc3o2)nc1CN1CCN(C)CC1,u,n,13µM,n,u,n
COc1ccccc1C(=O)Nc1ccncc1,n,n,x,n,n,n
COCc1cc(C)nc2c1C(=O)NC(c1ccc(Br)cc1)N2Cc1ccccc1 (stereo not given),x,x,n,n,x,x
Cc1ccc(S(=O)(=O)NC2CC(C)(C)N(O)C(C)(C)C2)cc1,n,n,x,n,n,n
Cc1nn(-c2ccccc2)c(C)c1/C=N/NC(=O)c1cc(C2CC2)[nH]n1,n,n,u,17µM,u,n
Cn1c(N)c(C(=O)CSc2nc3ccccc3[nH]2)c(=O)n(C)c1=O,n,n,x,n,n,n
CC12CCC(C/C1=N\N=C1\NC(=O)/C(=C\c3ccc(Cl)cc3)S1)C2(C)C (stereo not given),u,n,n,6µM,n,n
C=CCOc1ccc(/C=C(\C#N)C(=O)Nc2ccccn2)cc1,n,n,x,2.1µM,n[9.26 µM],n
NS(=O)(=O)c1ccc(CCNC(=O)COC(=O)CC(c2ccccc2)c2ccccc2)cc1,21µM,n,n,n,n,n
O=C(CN1C(=O)c2ccccc2S1(=O)=O)c1ccc(F)cc1,n,u,x,13µM,n,u
O=C(Nc1ccc2c(c1)OCCO2)C1CCN(C(=O)c2ccc([N+](=O)[O-])cc2)CC1,u,n,n,n,n,n
CN(CC(=O)Nc1c(Cl)cccc1Cl)C(=O)CCC(=O)c1ccccc1,n,n,x,n,n,n
SMILES,ELG1 DNA repair,Rab9 promoter act,SMN2 splice up,FLuc counter,ELG1 genotoxic,NPC1 prom act
CC(=O)Nc1ccc2c(c1)C(=O)c1ccccc1C2=O,u,0.71µM,13µM,4.8µM,u,1.6µM
CN(C)c1ccc(CNC(=O)c2cc3ccccn3n2)cc1,x,x,x,n,x,x
Cc1cc(N2CCOCC2)ccc1/C=C1\SC(=O)N(C(C)C)C1=O,u,1.4µM,n,3.8µM,u,1.4µM
COC(=O)c1ccc(CNC(=O)COC(=O)C2CC3C=CC2C3)cc1 (stereo not given),n,n,n,n,n,n
Cc1ccc(Cn2c(/C=C/c3ccco3)nc3ccccc32)cc1,u,u,x,10.7µM,u,u
Oc1ccc(N=Nc2ccc3c(c2)OCCO3)c2cccnc12,u,n,n,6µM,n,n
COc1cc(/C=C2\SC(c3ccc(C)cc3)=NC2=O)cc(OC)c1O,n,n,n,6.7µM,n,n
Cc1nn(C(C)C(=O)NC2CCCCC2)c(=O)c2c1sc1ccccc12 (stereo not given),x,x,x,9.5µM,x,x
Cc1ccc2c(c1)nnn2C1CCN(S(=O)(=O)c2ccc(C(=O)N(C)C)cc2)CC1,18µM,n,n,n,n,n
COc1ccc(-n2c(C)cc(/C=C/c3nc(O)c([N+](=O)[O-])c(=O)[nH]3)c2C)cc1,n,n,n,u,n,n
Cc1ccc(NC(=O)c2cc3ccccc3o2)cc1S(=O)(=O)N(C)C,u,2.5µM,13µM,0.85µM,2.6µM,3.2µM
Cc1ccc(C)c(C(=O)COC(=O)c2cc(Cl)nc3ccccc23)c1,u,n,n,12µM,n,n
COc1ccc(OC)c2sc(NC(=O)c3cccc(N4C(=O)CCC4=O)c3)nc12,n,n,x,n,n,n
CCc1nc2ccccc2c(C(=O)Oc2cccc3cccnc23)c1C,u,n,n,15µM,n,n
COc1ccc(OC)c(NC(=O)CSc2nc(=O)n(CCN3CCOCC3)c3c2CCCC3)c1,n,n,x,n,n,n
Cc1nc2ccccc2c(=O)n1/N=C/c1cccs1,u,u,n,n,n,n
O=C(NNC(=S)Nc1ccccc1)c1cccs1,u,1.6µM,10µM,u,u,u
NC(=O)N/N=C/c1ccc2cccc(OCc3ccccc3)c2n1,n,n,x,19µM,n,n
CCn1c(=O)c(C(=O)Nc2cnccn2)c(O)c2ccccc21,n,n,n,n,n,n
CCOC(=O)N1CCN(c2nc(-c3ccc(OC)cc3)no2)CC1,u,n,n,16.9µM,n,u
O=c1cc(CN2CCN(S(=O)(=O)c3ccc4ccccc4c3)CC2)nc2sccn12,n,n,n,n,n,n
O=C(NCCSc1c[nH]c2ccccc12)c1ccc(Cl)cc1,x,x,n,n,x,x
Cc1ccc(C(=O)N/C(=C\c2ccccc2)C(=O)NCCN2CCOCC2)cc1,n,n,x,n,n,n
Cc1ccc(C(=O)Nc2ccc3c(c2)OCO3)o1,u,n[1.84 µM],11.2µM,10.7µM,14.6µM,2.82µM
Cc1nc(NC(=O)c2cccc(-c3cc4ccccc4oc3=O)c2)ccc1Br,u,u,u,n,n,u
CC(C)CC(N)C(=O)OCc1ccc([N+](=O)[O-])cc1 (stereo not given),u,n,x,n,n,n
CN(c1ccccc1)S(=O)(=O)c1cccc(NC(=O)c2cc3ccccc3oc2=O)c1,u,n,x,u,u,u
O=C1CCCCC1Sc1nnc(-c2ccc3c(c2)OCO3)o1 (stereo not given),u,0.1µM,u,0.6µM,n,0.2µM
